# Data taken from PubChem BioAssay (NCATS).
# Records with an inconclusive call do not appear. Active and inactive are the calls of the source. Unless noted, calls come from the whole dose curve; as a rule, active = well fitted inhibition curve with a large enough effect; inconclusive = small, poorly fitted or top-dose-only effect; inactive = flat fitted curve, though single readings scatter.
# Key:
# [1] = qHTS for identification of novel therapeutic agents for treatment of microphthalmiaassociated transcription factor (MiT) renal cell carcinoma (RCC) (AID 1963991; calls by dose curve); settings: CellTiter-Glo, 48 h; for Potency: active = Z-AUC below -0.8 in all three lines; for z-score: stronger effect = lower value
# Method in brief: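 Curves over 11 concentrations were fitted to CellTiter-Glo luminescence, scaled between empty wells (0%) and DMSO (100%) viability. Cells were UOK109, UOK124 and UOK145 TFE3-fusion RCC lines at 500/well, exposed 48 hours at 37 C.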
# [2] = test system: 3D7; assay: qHTS profiling for inhibitors of Plasmodium falciparum proliferation (AID 504749); note: nearly all actives have a fitted effect of over 60% in size; settings: P. falciparum in erythrocytes, SYBR Green DNA, 72 h; series mostly up to 28.7 µM
# Method in brief: (§1)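 In a 72 h erythrocytic culture (37 C, humidified, 5% CO2) at 2.5% hematocrit and 0.3% starting parasitemia, compounds were tested; SYBR Green I in detergent lysis buffer stained parasite DNA overnight.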
# [3] = test system: 7G8; assay: as above; settings: P. falciparum in erythrocytes, SYBR Green DNA, 72 h; series mostly up to 28.7 µM
# Method in brief: as §1
# [4] = test system: AA1029; assay: as above; settings: P. falciparum in erythrocytes, SYBR Green DNA, 72 h; series mostly up to 28.7 µM
# Method in brief: as §1
# [5] = test system: AS120; assay: as above; settings: P. falciparum in erythrocytes, SYBR Green DNA, 72 h; series mostly up to 28.7 µM
# Method in brief: as §1
# [6] = test system: ATS189; assay: as above; settings: P. falciparum in erythrocytes, SYBR Green DNA, 72 h; series mostly up to 28.7 µM
# Method in brief: as §1
# [7] = test system: ATS95; assay: as above; settings: P. falciparum in erythrocytes, SYBR Green DNA, 72 h; series mostly up to 28.7 µM
# Method in brief: as §1
# [8] = test system: C2A; assay: as above; settings: P. falciparum in erythrocytes, SYBR Green DNA, 72 h; series mostly up to 28.7 µM
# Method in brief: as §1
# [9] = test system: CP191; assay: as above; settings: P. falciparum in erythrocytes, SYBR Green DNA, 72 h; series mostly up to 28.7 µM
# Method in brief: as §1
# [10] = test system: CP192; assay: as above; settings: P. falciparum in erythrocytes, SYBR Green DNA, 72 h; series mostly up to 28.7 µM
# Method in brief: as §1
# [11] = test system: CP194; assay: as above; settings: P. falciparum in erythrocytes, SYBR Green DNA, 72 h; series mostly up to 28.7 µM
# Method in brief: as §1
# [12] = test system: CP201; assay: as above; settings: P. falciparum in erythrocytes, SYBR Green DNA, 72 h; series mostly up to 28.7 µM
# Method in brief: as §1
# [13] = test system: CP203; assay: as above; settings: P. falciparum in erythrocytes, SYBR Green DNA, 72 h; series mostly up to 28.7 µM
# Method in brief: as §1
# [14] = test system: CP215; assay: as above; settings: P. falciparum in erythrocytes, SYBR Green DNA, 72 h; series mostly up to 28.7 µM
# Method in brief: as §1
# [15] = test system: CP217; assay: as above; settings: P. falciparum in erythrocytes, SYBR Green DNA, 72 h; series mostly up to 28.7 µM
# Method in brief: as §1
# [16] = test system: CP237; assay: as above; settings: P. falciparum in erythrocytes, SYBR Green DNA, 72 h; series mostly up to 28.7 µM
# Method in brief: as §1
# [17] = test system: CP238; assay: as above; settings: P. falciparum in erythrocytes, SYBR Green DNA, 72 h; series mostly up to 28.7 µM
# Method in brief: as §1
# [18] = test system: CP247; assay: as above; settings: P. falciparum in erythrocytes, SYBR Green DNA, 72 h; series mostly up to 28.7 µM
# Method in brief: as §1
# [19] = TFE3-RCC UOK109 viability, measured here: UOK109 Z-AUC
# [20] = TFE3-RCC viability, measured here: UOK124 Z-AUC
# [21] = TFE3-RCC viability, measured here: UOK145 Z-AUC
# Potency is the fitted concentration of half-maximal effect.
smiles,measurement,setting,value
COc1ccc(Nc2cc(-c3cnc(N)nc3)nc(N3CCOCC3)n2)cn1,Potency,[1]; TFE3-RCC UOK109 viability,0.526 µM (active)
same,z-score,[1]; [19],-1.16
same,z-score,[1]; [20],-2.53
same,z-score,[1]; [21],-2.08
Cc1cnc(Nc2ccc(CN3CCOCC3)cc2)nc1Nc1cccc(S(=O)(=O)NC(C)(C)C)c1,Potency,[1]; TFE3-RCC UOK109 viability,4.18 µM (active)
same,z-score,[1]; [19],-1.32
same,z-score,[1]; [20],-0.971
same,z-score,[1]; [21],-1.1
N#CNC(=NCCCCCCOc1ccc(Cl)cc1)Nc1ccncc1,Potency,[1]; TFE3-RCC UOK109 viability,7.43 µM (active)
same,z-score,[1]; [19],-0.809
same,z-score,[1]; [20],-2.82
same,z-score,[1]; [21],-3.43
O=C(O)C=Cc1ccc(Cn2ccnc2)cc1,z-score,[1]; [19],0.607
same,z-score,[1]; [20],0.722
same,z-score,[1]; [21],0.686
O=C1NC(=O)C(=Cc2ccc3nccc(-c4ccncc4)c3c2)S1,Potency,[1]; TFE3-RCC UOK109 viability,0.833 µM (active)
same,z-score,[1]; [19],-1.04
same,z-score,[1]; [20],-1.39
same,z-score,[1]; [21],-1.83
CS[C@H]1SC[C@@H]2C(=O)N(C)[C@H](C(C)C)C(=O)OC[C@H](NC(=O)c3cnc4ccccc4n3)C(=O)N[C@H](C)C(=O)N(C)[C@@H]1C(=O)N(C)[C@H](C(C)C)C(=O)OC[C@H](NC(=O)c1cnc3ccccc3n1)C(=O)N[C@H](C)C(=O)N2C,Potency,[1]; TFE3-RCC UOK109 viability,0.00833 µM (active)
same,z-score,[1]; [19],-2.31
same,z-score,[1]; [20],-3.01
same,z-score,[1]; [21],-2.26
CCOc1cc2ncc(C#N)c(Nc3ccc(OCc4ccccn4)c(Cl)c3)c2cc1NC(=O)C=CCN(C)C,Potency,[1]; TFE3-RCC UOK109 viability,0.0166 µM (active)
same,z-score,[1]; [19],-2.6
same,z-score,[1]; [20],-0.947
same,z-score,[1]; [21],-1.43
C[C@H]1O[C@H](O[C@H]2[C@H](O)[C@@H](O)[C@@H](O[C@H]3[C@H](O)[C@@H](O)C(O)O[C@H]3CO)O[C@H]2CO)[C@H](O)[C@@H](O)[C@H]1N[C@H]1C=C(CO)[C@@H](O)[C@H](O)[C@@H]1O (some centres not stated),z-score,[1]; [19],0.975
same,z-score,[1]; [20],0.169
same,z-score,[1]; [21],1.64
CC(=O)[C@]1(O)Cc2c(O)c3c(c(O)c2[C@@H](O[C@H]2C[C@H](N)[C@@H](O)[C@H](C)O2)C1)C(=O)c1ccccc1C3=O,Potency,[1]; TFE3-RCC UOK109 viability,0.332 µM (active)
same,z-score,[1]; [19],-1.95
same,z-score,[1]; [20],-1.91
same,z-score,[1]; [21],-1.45
Cc1[nH]c(C=C2C(=O)Nc3ccccc32)c(C)c1CCC(=O)O,Potency,[1]; TFE3-RCC UOK109 viability,0.833 µM (active)
same,z-score,[1]; [19],-1.41
same,z-score,[1]; [20],-0.97
same,z-score,[1]; [21],-1.35
COc1cccc2c1C(=O)c1c(O)c3c(c(O)c1C2=O)C[C@@](O)(C(=O)CO)C[C@@H]3O[C@H]1C[C@H](N)[C@H](OC2CCCCO2)[C@H](C)O1 (some centres not stated),Potency,[2],2.24 µM (active)
same,Potency,[3],0.794 µM (active)
same,Potency,[4],3.55 µM (active)
same,Potency,[5],2.51 µM (active)
same,Potency,[6],11.2 µM (active)
same,Potency,[7],3.98 µM (active)
same,Potency,[8],8.91 µM (active)
same,Potency,[9],8.91 µM (active)
same,Potency,[10],8.49 µM (active)
same,Potency,[11],9.53 µM (active)
same,Potency,[12],9.53 µM (active)
same,Potency,[13],4.78 µM (active)
same,Potency,[14],6.75 µM (active)
same,Potency,[15],4.47 µM (active)
same,Potency,[16],2.24 µM (active)
same,Potency,[17],5.01 µM (active)
same,Potency,[18],3.55 µM (active)
CCc1cnn2c(NCc3ccc[n+]([O-])c3)cc(N3CCCC[C@@H]3CCO)nc12,Potency,[1]; TFE3-RCC UOK109 viability,0.059 µM (active)
same,z-score,[1]; [19],-2.34
same,z-score,[1]; [20],-1.76
same,z-score,[1]; [21],-1.93
COc1cccc2c1C(=O)c1c(O)c3c(c(O)c1C2=O)C[C@@](O)(C(C)=O)C[C@H]3O[C@H]1C[C@H](N)[C@H](O)[C@H](C)O1,Potency,[1]; TFE3-RCC UOK109 viability,0.296 µM (active)
same,z-score,[1]; [19],-1.65
same,z-score,[1]; [20],-2.33
same,z-score,[1]; [21],-1.35
Cc1ccc([N+](=O)[O-])cc1S(=O)(=O)N(C)N=Cc1cnc2ccc(Br)cn12,Potency,[1]; TFE3-RCC UOK109 viability,0.0235 µM (active)
same,z-score,[1]; [19],-2.11
same,z-score,[1]; [20],-3.04
same,z-score,[1]; [21],-2.3
